From PubChem BioAssay (NCATS)
Where “and” joins values, the source holds several entries; their conditions need not be identical. Equal values may be shown once. Results filed as inconclusive are left out. Entries that show only a call come without a potency. Calls of active or inactive are those of the source. Unless noted, calls come from the whole dose curve; as a rule, active = well fitted curve in the direction sought with a large enough effect; inconclusive = small, poorly fitted or top-dose-only effect, or another doubt; inactive = no such curve, though single readings can be large; an effect the other way counts as inactive or inconclusive.

Assays:
[1] = target: alpha-glucosidase (Oryza sativa, rice) (UniProt Q653V4); test: Counterscreen for Glucocerebrosidase Inhibitors: qHTS Assay for Rice alpha-Glucosidase at pH 5.0 (AID 997)
Summary of the method: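 Endpoint fluorogenic assay at pH 5.0: compounds (0.7 nM to 77 uM) titrated against 4 nM rice enzyme and 400 uM 4-MU-alpha-glucoside for 20 min at room temperature; NaOH/glycine stop, read ex 365/em 440 nm, Hill-fitted AC50.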

[2] = qHTS Assay for Lipid Storage Modulators (AID 1519; calls by dose curve); conditions: Drosophila S3 cells, BODIPY lipid droplet/cell ratio, laser cytometry, cells loaded with oleic acid
Summary of the method: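 Cells seeded at 5,000 per well were treated with compounds over a concentration series and loaded with oleic acid (400 uM, as added). Lipid droplet fluorescence (488 nm excitation, 500-530 nm channel) was read by laser-scanning cytometry and normalized to 20 uM Triacsin C.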

[3] = target: DNA repair nuclease/redox regulator APEX1 (Homo sapiens) (UniProt P27695); test: qHTS Validation Assay for Inhibitors of the Human Apurinic/apyrimidinic Endonuclease 1 (APE1) (AID 1705; note: potency is the fitted concentration of half-maximal effect;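 for activity change, negative = inhibition: TAMRA fluorescence gain over two minutes as APE1 cuts a quenched THF abasic duplex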)
DNA repair nuclease/redox regulator APEX1 (Homo sapiens), sequence (P27695 whole entry, looked up): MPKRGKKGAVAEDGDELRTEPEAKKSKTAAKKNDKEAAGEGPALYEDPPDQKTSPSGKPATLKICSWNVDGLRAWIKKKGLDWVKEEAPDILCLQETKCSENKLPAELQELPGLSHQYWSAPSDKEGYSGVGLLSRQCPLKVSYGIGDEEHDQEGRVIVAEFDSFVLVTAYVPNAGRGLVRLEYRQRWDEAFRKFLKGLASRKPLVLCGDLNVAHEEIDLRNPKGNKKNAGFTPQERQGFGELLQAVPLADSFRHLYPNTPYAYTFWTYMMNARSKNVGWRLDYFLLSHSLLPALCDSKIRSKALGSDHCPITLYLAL
Summary of the method: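 Read-out: TAMRA fluorescence (525 nm ex, 598 nm em) from cleavage of a quenched THF abasic-site duplex, 50 nM final; activity taken as intensity change between third and first of three reads 60 s apart.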

[4] = Counterscreen for APE1 Inhibitors: Fluorescent Dye Displacement Validation Assay (AID 1707)
Summary of the method: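 Reaction mixture of 250 nM Thiazole Orange and 50 nM double-stranded abasic-site DNA was dispensed, compounds were pin-transferred, and fluorescence was read at endpoint (480 nm ex, 540 nm em). Reduced fluorescence indicated dye displacement by DNA binding.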

[5] = target: Endonuclease 4 (Escherichia coli (strain K12)) (UniProt P0A6C1); test: Counterscreen for APE1 Inhibitors: qHTS Validation Assay for Inhibitors of Endonuclease IV (AID 1708)
Summary of the method: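 Enzyme (2 nM) + compound, 15 min RT; add 50 nM TAMRA/BHQ-2 THF-site dsDNA; kinetic read ex525/em598, 3 reads/60 s; activity = read 3 − read 1. Buffer Tris pH 7.5, 50 mM NaCl, 2 mM MgCl2, DTT, Tween-20.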

[6] = qHTS for differential inhibitors of proliferation of Plasmodium falciparum line 7G8 (AID 1815);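 note: parasite growth measured after three days of incubation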; note: potency is the fitted concentration of half-maximal effect
[7] = qHTS for differential inhibitors of proliferation of Plasmodium falciparum line GB4 (AID 1816); conditions: Potency: Plasmodium falciparum GB4 proliferation inhibition;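 note: parasite growth measured after 72 h incubation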; note: potency is the fitted concentration of half-maximal effect
[8] = qHTS for differential inhibitors of proliferation of Plasmodium falciparum line 3D7 (AID 1876); note: potency is the fitted concentration of half-maximal effect
[9] = qHTS for differential inhibitors of proliferation of Plasmodium falciparum line D10 (AID 1877);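 note: parasites grown with compound for 72 h before DNA staining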; note: potency is the fitted concentration of half-maximal effect
[10] = qHTS for differential inhibitors of proliferation of Plasmodium falciparum line Dd2 (AID 1882); conditions: Potency: Plasmodium falciparum Dd2 proliferation inhibition; note: nearly all actives have a fitted effect of over 65% in size; note: potency is the fitted concentration of half-maximal effect
Summary of the method: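 SYBR Green DNA fluorescence (ex 485, em 535 nm) after overnight lysis quantifies parasite growth; compound exposure lasted 72 h at 37 C on infected red cells at 2.5% hematocrit, 0.3% parasitemia (final). Artemisinin 0.29 uM and vehicle wells define normalization.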

[11] = qHTS for differential inhibitors of proliferation of Plasmodium falciparum line HB3 (AID 1886); conditions: Potency: Plasmodium falciparum HB3 proliferation inhibition;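 note: parasites grown with compound for 72 h before SYBR Green readout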; note: potency is the fitted concentration of half-maximal effect
[12] = qHTS Assay for Modulators of Human Peripheral Myelin Protein 22 (PMP22) Expression/Activity (AID 1967; active = well fitted curve in the direction sought with a large enough effect in the signal ratio; the % refers to the signal ratio)
Summary of the method: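 Mouse MSC80 Schwann line, Pmp22 promoter–CBG68 reporter, EF-alpha–CBR internal control. 24h compound exposure, 37 °C/5% CO2, DMEM + 10% FBS. Readout: corrected green/red luminescence ratio, normalized to untreated cells; concentration-response curves fitted and classified.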

[13] = target: Ferritin light chain (Equus caballus) (UniProt P02791); test: qHTS Validation Assay for Identification of Novel General Anesthetics (AID 2323)
Ferritin light chain (Equus caballus), sequence (P02791 2-175 limits assumed): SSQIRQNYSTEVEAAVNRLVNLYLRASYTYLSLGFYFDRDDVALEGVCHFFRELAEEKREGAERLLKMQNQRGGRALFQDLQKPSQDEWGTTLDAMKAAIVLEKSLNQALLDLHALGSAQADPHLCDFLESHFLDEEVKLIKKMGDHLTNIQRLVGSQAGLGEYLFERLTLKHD
Summary of the method: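 10 uM horse-spleen apoferritin + 1-AMA (50% saturated, PBS); cpd pin-transferred, 10 min RT. Ex 380/Em 535 nm endpoint. Activity normalized between free 1-AMA and 1-AMA/apoferritin; 4-parameter Hill fit of concentration-response.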

[14] = target: ATP-dependent DNA helicase Q1 (Homo sapiens) (UniProt P46063); test: qHTS Validation Assay for Inhibitors of RecQ-Like Dna Helicase 1 (RECQ1) (AID 2353); note: potency is the fitted concentration of half-maximal effect
ATP-dependent DNA helicase Q1 (Homo sapiens), sequence (P46063 whole entry, looked up): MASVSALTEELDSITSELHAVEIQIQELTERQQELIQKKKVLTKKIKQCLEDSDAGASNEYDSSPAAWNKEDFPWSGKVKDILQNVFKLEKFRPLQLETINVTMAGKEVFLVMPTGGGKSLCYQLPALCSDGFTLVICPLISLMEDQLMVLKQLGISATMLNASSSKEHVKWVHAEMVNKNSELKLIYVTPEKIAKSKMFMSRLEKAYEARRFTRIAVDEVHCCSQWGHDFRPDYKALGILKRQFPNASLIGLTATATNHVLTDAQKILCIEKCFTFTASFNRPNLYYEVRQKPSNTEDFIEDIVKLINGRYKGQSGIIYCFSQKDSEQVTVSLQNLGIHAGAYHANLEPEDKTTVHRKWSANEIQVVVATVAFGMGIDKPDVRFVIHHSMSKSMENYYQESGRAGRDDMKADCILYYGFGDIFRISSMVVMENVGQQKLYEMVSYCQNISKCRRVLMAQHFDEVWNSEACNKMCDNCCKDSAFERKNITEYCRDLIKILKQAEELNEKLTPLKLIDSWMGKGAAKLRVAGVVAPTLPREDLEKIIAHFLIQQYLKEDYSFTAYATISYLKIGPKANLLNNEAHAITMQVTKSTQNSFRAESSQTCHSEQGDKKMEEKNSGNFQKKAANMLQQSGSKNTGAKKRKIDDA
Summary of the method: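 RECQ1T1 50 nM; forked duplex (20 bp + 30-nt ss tails) 200 nM, ATP 2 mM final; pH 8.0, 2 mM MgCl2, 2.5 ug/ml poly(dI-dC); 15 min compound preincubation; discontinuous kinetic read over 2 h at RT.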

[15] = target: RecQ-like DNA helicase BLM (Homo sapiens) (UniProt P54132); test: qHTS Validation Assay for Inhibitors of Bloom's syndrome helicase (BLM) (AID 2364); note: potency is the fitted concentration of half-maximal effect
RecQ-like DNA helicase BLM (Homo sapiens), sequence (P54132 whole entry, looked up): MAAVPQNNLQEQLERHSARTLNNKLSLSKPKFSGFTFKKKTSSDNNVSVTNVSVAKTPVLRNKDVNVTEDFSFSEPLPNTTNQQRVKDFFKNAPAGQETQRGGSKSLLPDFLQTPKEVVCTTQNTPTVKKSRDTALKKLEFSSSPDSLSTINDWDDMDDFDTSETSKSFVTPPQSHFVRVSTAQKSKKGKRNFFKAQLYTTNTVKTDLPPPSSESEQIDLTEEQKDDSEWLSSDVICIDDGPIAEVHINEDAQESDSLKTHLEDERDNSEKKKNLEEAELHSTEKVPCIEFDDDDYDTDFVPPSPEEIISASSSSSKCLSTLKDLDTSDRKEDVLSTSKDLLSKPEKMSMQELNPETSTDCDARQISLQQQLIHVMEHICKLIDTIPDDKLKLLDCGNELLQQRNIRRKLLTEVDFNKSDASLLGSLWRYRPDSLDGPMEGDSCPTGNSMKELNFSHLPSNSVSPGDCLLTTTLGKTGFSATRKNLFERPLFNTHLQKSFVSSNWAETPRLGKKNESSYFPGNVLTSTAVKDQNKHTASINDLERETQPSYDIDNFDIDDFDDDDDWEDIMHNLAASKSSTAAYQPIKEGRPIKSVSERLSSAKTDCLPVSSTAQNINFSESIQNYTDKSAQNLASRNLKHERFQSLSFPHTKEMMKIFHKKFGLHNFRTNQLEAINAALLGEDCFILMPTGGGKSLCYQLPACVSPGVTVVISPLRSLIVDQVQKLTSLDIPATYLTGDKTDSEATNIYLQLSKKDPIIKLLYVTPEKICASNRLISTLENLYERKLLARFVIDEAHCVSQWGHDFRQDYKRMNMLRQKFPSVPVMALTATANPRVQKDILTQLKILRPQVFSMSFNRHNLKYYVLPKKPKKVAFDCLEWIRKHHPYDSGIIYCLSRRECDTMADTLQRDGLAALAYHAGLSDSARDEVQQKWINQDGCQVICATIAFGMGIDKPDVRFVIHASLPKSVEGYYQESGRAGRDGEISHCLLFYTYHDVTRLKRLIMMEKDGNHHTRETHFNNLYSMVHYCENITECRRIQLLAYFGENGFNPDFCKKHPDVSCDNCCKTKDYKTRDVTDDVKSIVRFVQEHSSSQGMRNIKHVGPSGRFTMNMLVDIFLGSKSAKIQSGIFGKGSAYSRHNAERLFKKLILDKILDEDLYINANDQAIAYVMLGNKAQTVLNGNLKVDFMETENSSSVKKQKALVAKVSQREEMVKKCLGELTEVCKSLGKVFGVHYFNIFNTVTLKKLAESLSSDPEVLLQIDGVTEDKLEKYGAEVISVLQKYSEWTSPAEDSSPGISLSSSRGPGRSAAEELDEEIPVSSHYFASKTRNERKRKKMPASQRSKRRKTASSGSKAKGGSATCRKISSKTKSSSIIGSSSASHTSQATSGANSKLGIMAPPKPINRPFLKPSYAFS
Summary of the method: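 BLM 50 nM in 25 mM Tris-HCl pH 8.0, 5 mM NaCl, 2 mM MgCl2, 1 mM DTT, 0.01% Tween-20, 2.5 ug/ml poly(dI-dC); 15 min cpd preinc, RT. Start: 200 nM forked DNA + 2 mM ATP (final). TAMRA read, 2 reads 2 h apart.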

[16] = qHTS for differential inhibitors of proliferation of Plasmodium falciparum line W2 (AID 1883); conditions: Potency: Plasmodium falciparum W2 proliferation inhibition;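 note: parasites grown with compound for 72 h before lysis and staining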; note: potency is the fitted concentration of half-maximal effect
[17] = measured here: cell count channel max response
[18] = measured here: lipid channel max response

Structure (SMILES)	outcome [1]	activity change, negative = inhibition ([2]; at 57.5 µM (top of the series))	max response [2, 17]	max response [2, 18]	Potency [3]	Potency [4]	Potency [5]	Potency [6]	Potency [7]	Potency [8]	Potency [9]	Potency [10]	Potency [11]	outcome [12]	Potency [13]	Potency [14]	Potency [15]	Potency [16]	activity change, negative = inhibition ([2]; at 25.7 µM (top of the series))
COCc1nc2c([nH]1)c(=O)n(C)c(=O)n2CC(C)C	inactive	1.67% (inactive)	-19.5%	-18.2%	inactive	inactive	inactive	inactive	inactive	inactive	inactive	inactive	inactive	inactive	inactive	inactive	–	–	–
CNCCNS(=O)(=O)c1cccc2cnccc12	inactive	0.292% (inactive)	5.66%	5.52%	inactive	inactive	inactive	inactive	inactive	inactive	inactive	inactive	inactive	–	–	inactive	inactive	–	–
C=CCN1CCc2cc(O)c(O)cc2C(c2ccccc2)C1 (stereo unspecified)	–	0.997% (inactive)	-6.45%	-5.19%	inactive	inactive	inactive	11.2 µM (active)	12.6 µM (active)	–	11.2 µM (active)	12.6 µM (active)	11.2 µM (active)	–	–	inactive	–	7.94 µM (active)	–
COc1cc(/C=C(\C#N)C(=O)c2ccc(O)c(O)c2)cc(I)c1O	inactive	-0.482% (inactive)	28.4%	26.2%	2.24 µM (active)	inactive	inactive	–	–	–	–	inactive	–	–	–	4.47 µM (active)	10 µM (active)	–	–
CC(C)NC[C@H](O)COc1ccc(CC(N)=O)cc1	inactive	0.49% (inactive) and -5.77% (inactive)	-3.12% [middle of 4 runs]	-2.86% [middle of 4 runs]	inactive	inactive	–	inactive	inactive	inactive	inactive	inactive	inactive	–	–	inactive	–	inactive	-3.22% (inactive) and -3.29% (inactive)
OC[C@H]1O[C@@H](n2cnc3cncnc32)[C@H](O)[C@@H]1O	–	-4.73% (inactive)	0.328%	-1.94%	inactive	inactive	inactive	inactive	–	5.01 µM (active)	–	inactive	–	inactive	inactive	inactive	–	–	–
Cn1c(=O)c2[nH]c(C3CCCC3)nc2n(C)c1=O	inactive	11.7% (inactive) and -0.538% (inactive)	10.8% and -10.7%	26.8% and -11.4%	inactive	inactive	inactive	inactive	–	inactive	inactive	inactive	–	–	inactive	inactive	inactive	–	–
O=C(O)[C@H]1NCCC[C@H]1C(=O)O	–	-1.57% (inactive)	-48.8%	-48.9%	inactive	inactive	inactive	inactive	inactive	inactive	inactive	inactive	inactive	inactive	inactive	inactive	–	inactive	–
NC(=O)CNCCC(c1ccccc1)c1ccccc1	inactive	0.71% (inactive)	-14.5%	-14.2%	inactive	inactive	inactive	4.47 µM (active)	–	–	inactive	4.47 µM (active)	inactive	–	inactive	inactive	–	2.24 µM (active)	–
C[N+](C)(C)CC=O	inactive	-0.649% (inactive)	50.2%	40.1%	inactive	inactive	inactive	inactive	inactive	inactive	inactive	inactive	inactive	–	inactive	inactive	–	inactive	–
CC(C)NC[C@H](O)COc1cccc2ccccc12	–	8.19% (inactive)	19.6%	29.6%	–	–	–	–	–	–	–	–	–	–	–	–	–	–	–
CCCn1c(=O)c2[nH]c(C3CCCC3)nc2n(CCC)c1=O	inactive	7.3% (inactive)	9.56%	17.6%	inactive	inactive	inactive	–	–	–	–	–	inactive	–	inactive	–	inactive	–	–
CC#CCOC(=O)c1c(C)nc2sc3c(c2c1N)CCC(O)C3 (stereo unspecified)	–	-1.83% (inactive)	5.64%	4.05%	inactive	inactive	inactive	–	–	11.2 µM (active)	inactive	inactive	inactive	–	–	inactive	–	–	–
CCCCOc1cc(CC2CNC(=O)N2)ccc1OC (stereo unspecified)	–	7.3% (inactive)	28.9%	40.3%	inactive	inactive	inactive	–	–	inactive	inactive	–	inactive	inactive	inactive	inactive	inactive	–	–
NC1(C(=O)O)CC1	inactive	3.79% (inactive)	18.9%	25.1%	inactive	inactive	inactive	–	–	11.2 µM (active)	–	inactive	–	–	inactive	inactive	–	12.6 µM (active)	–
CCN1C(=O)C=CC1=O	inactive	0.136% (inactive)	-19.7%	-18.9%	inactive	inactive	inactive	inactive	inactive	inactive	inactive	inactive	inactive	–	inactive	inactive	–	inactive	–
